The values below come from PubChem BioAssay (NCATS).

Where “and” joins values, the source holds several entries; their conditions need not be identical. Identical values can stand only once. Unmarked numbers belong to inactive results. Records with an inconclusive call do not appear. Calls of active or inactive are those of the source. The call rests on the fitted dose curve; in most records, active means well fitted curve in the direction sought with a large enough effect; inconclusive means small, poorly fitted or top-dose-only effect, or another doubt; inactive means no such curve, though single readings can be large; an effect the other way counts as inactive or inconclusive.

Assay [1] in a line: qHTS Assay for Identifying Gametocytocidal Compounds (AID 743244). Further: potency means the concentration at half of the fitted maximal effect.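 On max response: on the % scale 0 is the no-effect control and ±100 the full control effect; actives lower the fluorescent signal which means gametocytes are killed.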 Conditions: P. falciparum 3D7 stage III-V gametocytes, alamarBlue, 72 h; max response: stronger effect = lower value. A digest of the protocol:
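Stage III–V gametocytes of P. falciparum 3D7 were seeded at 20,000 cells/well onto pre-dispensed compounds. After 72 h, 37 °C, 5% CO2, alamarBlue was added for another 24 h.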
A general note: qHTS replaces the single test concentration by a dilution series.

Assay [2] can be described thus: qHTS assay for measurement of the activity of small molecule inhibitors on Zika virus induced Caspase-3 activity in human iPSC derived neural progenitor cells (hNPCs) (AID 1224857). Further: % of control where 0% means no effect; nearly all actives have a fitted effect of over 65% in size. In short, it runs like this: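 Values are percent inhibition of virus-induced caspase-3/7 signal, scaled between uninfected cells and ZIKV-infected cells. Infection used 2 FFU/cell for 6 h after 1 h compound exposure.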

Assay [3] in a line: qHTS assay for measurement of the activity of small molecule inhibitors on Zika virus induced Caspase-3 activity in human astrocytoma cells (AID 1224859).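 Further: plate controls were ZIKV-infected untreated cells for no effect and uninfected cells for full effect.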 A digest of the protocol:
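Compound added 1 h pre-infection; ZIKV 2 FFU/cell on SNB-19 cells, 6 h, 37 C/5% CO2. Caspase-Glo 3/7 luminescence; values as % inhibition of ZIKV-induced caspase activity.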

Assay [4] can be described thus: qHTS assay to identify small molecule inhibitors of chordoma cells - UCH-1 (AID 1259355). Further: on the % scale 0 is the no-effect control and ±100 the full control effect; nearly all actives have a fitted effect of over 55% in size. A digest of the protocol:
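Screening used approved and investigational drugs in 15-point titration against 800 seeded cells per well. A fixed combination of auranofin with camptothecin, doxorubicin, rubitecan and topotecan followed compound addition, and growth was scored by CellTiter-Glo after 48hr.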

Assay [5] can be described thus: qHTS assay to identify small molecule inhibitors of chordoma cells - UCH-2 (AID 1259356). Further: series mostly up to about 46 µM; on the % scale 0 is the no-effect control and ±100 the full control effect.
A short description of assay [6]: P-glycoprotein substrates identified in KB-8-5-11 adenocarcinoma cell line, qHTS therapeutic library screen (AID 1346987). Further: nearly all actives have a fitted effect of over 65% in size. Further: potency means the concentration at half of the fitted maximal effect. A digest of the protocol:
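Human cervical adenocarcinoma KB-8-5-11 cells, selected in colchicine to over-express P-gp and assayed without it, were exposed for 72 h to titrated compounds. An ATP-based luminescent viability signal gave AC50.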

Assay [7] can be described thus: NS1 protein of Zika virus - qHTS assay to identify small molecule inhibitors in human HEK 293 cells (AID 1347053).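 Further: series mostly up to about 46 µM; plate controls were infected untreated cells for no effect and uninfected cells for full effect; nearly all actives have a fitted effect of over 55% in size.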 In short, it runs like this: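 TR-FRET signal from two anti-ZIKV NS1 antibodies quantified NS1 in HEK 293 cells 24 h after MR766 infection at MOI = 0.5; compounds were added 1 h before virus. Uninfected cells and infected cells defined the NS1 normalization range.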

As for `COc1cc(O)c(C(=O)c2ccccc2)cc1S(=O)(=O)O`, in assay [1], the max response is -9.98%. The Potency entry in assay [2], in assay [4], in assay [5], in assay [6] and in assay [7] was “inactive” throughout. Besides, the molecule was called inactive in assay [3].

For `Oc1ccccc1C=NCc1ccccc1`, in assay [1], the max response was 0.984%. Also, the Potency result in assay [2], in assay [4], in assay [5], in assay [6] and in assay [7] was “inactive” each time. Further, the call in assay [3] was inactive.

`O=C(CCN1CCN2CCCC2C1)N1c2ccccc2Sc2ccc(Cl)cc21` (configuration not stated): the Potency in assay [1] is 22.4 µM (active). Further, the Potency entry in assay [2], in assay [4], in assay [5], in assay [6] and in assay [7] was “inactive” in each case. Besides, in assay [3], the outcome was inactive.

Turning to `Nc1nc(-c2ccccc2)c(Br)c(=O)[nH]1`, the max response in assay [1] is -0.157%. For the same molecule, the Potency entry in assay [2], in assay [4], in assay [5], in assay [6] and in assay [7] was “inactive” each time. In addition, the result in assay [3] was inactive.

For the molecule `NC(=S)N/N=C/c1cccnc1`, the max response in assay [1] is -11.6%. Besides, the Potency result in assay [2], in assay [4], in assay [5], in assay [6] and in assay [7] was “inactive” throughout. In addition, the outcome in assay [3] was inactive.

Regarding `COc1cc(C(=O)N2CCCCCCC2)cc(OC)c1OC`, the max response in assay [1] is 12.8%. Besides, the Potency result in assay [2], in assay [4], in assay [5], in assay [6] and in assay [7] was “inactive” each time. For the same molecule, in assay [3], the result was inactive.

Turning to `C#C[C@]1(O)CC[C@H]2[C@@H]3CCC4=CC(=O)CC[C@@H]4[C@H]3CC[C@@]21CC`, the max response in assay [1] was 6.28%. The Potency entry in assay [2], in assay [4], in assay [5] and in assay [7] was “inactive” in each case. Moreover, the molecule was classed as inactive in assay [3]. Besides, the Potency in assay [6] was 8.2 µM (active).

With `O=C1OC2(c3ccccc31)c1cc(Br)c(O)c(Br)c1Oc1c2cc(Br)c(O)c1Br`, in assay [1], the max response was -3.43%. Further, the Potency entry in assay [2], in assay [4], in assay [5], in assay [6] and in assay [7] was “inactive” in each case. The call in assay [3] was inactive.

For `O=S(=O)(O)c1ccc(O)cc1`, the max response in assay [1] is 19.1%. Moreover, the Potency entry in assay [2], in assay [4], in assay [5], in assay [6] and in assay [7] was “inactive” in each case. Besides, the outcome in assay [3] was inactive.

In the case of `Cc1cccc(C)c1NC(=O)CN1CCCCCC1`, the max response in assay [1] is 3.55%. In addition, the Potency entry in assay [2], in assay [4], in assay [5], in assay [6] and in assay [7] was “inactive” in each case. The outcome in assay [3] was inactive.

For the molecule `CCCCNC(=O)NS(=O)(=O)c1ccc(N)cc1`, the max response in assay [1] was 19.8%. In addition, the Potency result in assay [2], in assay [4], in assay [5], in assay [6] and in assay [7] was “inactive” each time. The call in assay [3] was inactive.

As to `OCc1ccccn1`, the max response in assay [1] was -7.21%. For the same molecule, the Potency result in assay [2], in assay [4], in assay [5], in assay [6] and in assay [7] was “inactive” in each case. Besides, the result in assay [3] was inactive.

For `O=C(CCCN1CC=C(n2c(=O)[nH]c3ccccc32)CC1)c1ccc(F)cc1`, in assay [1], the max response is 7.51%. The Potency result in assay [2], in assay [4], in assay [5], in assay [6] and in assay [7] was “inactive” in each case. In addition, in assay [3], the molecule was classed as inactive.

`CCCCCCCCCCC[C@@H](C[C@@H]1OC(=O)[C@H]1CCCCCC)OC(=O)[C@H](CC(C)C)NC=O`: in assay [1], the max response is -7.75%. The Potency entry in assay [2], in assay [4], in assay [5], in assay [6] and in assay [7] was “inactive” each time. For the same molecule, the result in assay [3] was inactive.

As to `Nc1nc(N)c(-c2ccccc2)s1`, in assay [1], the max response is -3.45%. Moreover, the Potency entry in assay [2], in assay [4], in assay [5], in assay [6] and in assay [7] was “inactive” throughout. The molecule was classed as inactive in assay [3].

Consider `CN1CCC(OC(c2ccccc2)c2ccccc2)CC1`, for which, in assay [1], the max response is -7.17%. Moreover, the Potency entry in assay [2], in assay [4], in assay [5], in assay [6] and in assay [7] was “inactive” in each case. Further, the molecule was called inactive in assay [3].

As to `O=S(c1cc(Cl)cc(Cl)c1O)c1cc(Cl)cc(Cl)c1O`, the max response in assay [1] was 11.4%. Besides, the Potency result in assay [2], in assay [4], in assay [5], in assay [6] and in assay [7] was “inactive” in each case. In assay [3], the call was inactive.

For `CC(=O)Nc1ccc(OCC(O)CNC(C)C)cc1` (configuration not stated), the max response in assay [1] is -2.82%. For the same molecule, the Potency result in assay [2], in assay [4], in assay [5], in assay [6] and in assay [7] was “inactive” throughout. For the same molecule, in assay [3], the molecule was classed as inactive.

For the molecule `CC[C@]12CCCN3CCc4c(n(c5ccccc45)C(=O)C1)[C@@H]32`, the max response in assay [1] was 3.35%. Also, the Potency entry in assay [2], in assay [4], in assay [5] and in assay [7] was “inactive” each time. Besides, the molecule was classed as inactive in assay [3]. Moreover, the Potency in assay [6] was 5.56 µM (active) and 5.8 µM (active).

In the case of `CN(C)CCN1C(=O)c2ccccc2N(C)c2ccccc21`, in assay [1], the max response is -0.0527%. For the same molecule, the Potency result in assay [2], in assay [4], in assay [5], in assay [6] and in assay [7] was “inactive” throughout. In addition, the result in assay [3] was inactive.

As to `COc1ccc2c(c1)c1c3n2CCN(C)C3=NCC1`, in assay [1], the max response was 18.4%. The Potency result in assay [2], in assay [4], in assay [5], in assay [6] and in assay [7] was “inactive” in each case. The molecule was called inactive in assay [3].

With `OC1C(O)C(O)C(O)C(O)C1O` (configuration not stated), the max response in assay [1] is 0.49%. Also, the Potency result in assay [2], in assay [4], in assay [5], in assay [6] and in assay [7] was “inactive” throughout. Also, the result in assay [3] was inactive.

`CCc1cc(Cl)c(OC)c(C(=O)NC[C@@H]2CCCN2CC)c1O`: the max response in assay [1] was -8.19% and -10.7% and 19.5%. Besides, the Potency result in assay [2], in assay [4], in assay [5], in assay [6] and in assay [7] was “inactive” throughout. In addition, the call in assay [3] was inactive.

Take `C[C@@H](O)[C@H]1C(=O)N2C(C(=O)O)=C([C@H]3CCCO3)S[C@H]12`: the max response in assay [1] is -9.42%. Further, the Potency result in assay [2], in assay [4], in assay [5], in assay [6] and in assay [7] was “inactive” in each case. For the same molecule, in assay [3], the molecule was called inactive.

Regarding `c1ccc(CC2=NCCN2)cc1`, the max response in assay [1] was -3.06%. For the same molecule, the Potency result in assay [2], in assay [4], in assay [5], in assay [6] and in assay [7] was “inactive” in each case. Moreover, the result in assay [3] was inactive.

`O=C1C(CCS(=O)c2ccccc2)C(=O)N(c2ccccc2)N1c1ccccc1` (configuration not stated): in assay [1], the Potency was 0.0089 µM (active). In addition, the Potency entry in assay [2], in assay [4], in assay [5], in assay [6] and in assay [7] was “inactive” throughout. Moreover, in assay [3], the molecule was called inactive.
